# Most compounds without a hit are left out; they make up all but 3.6% or so of the library.
# NadD block: inhibitors of Staphylococcus aureus NadD. AID 602399. hit rate 0.78% among 360,000. purified NadD enzyme, colorimetric absorbance read-out. inhibition, % at 20 µM; in the data active = inhibition above about 26%
# CRFR2-BP antag: antagonists of CRF-binding protein/CRF-R2 receptor complex; inhibition, % at 11.8 µM; hit rate 0.59% among 350,000; AID 588475; HEK293 CRF-R2/CRF-BP, CRF-induced calcium fluorescence;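 active = inhibition of the ligand-induced calcium signal above about 50% at the single tested concentration, limit read from the data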
# FAS TE block: FAS thioesterase (human) inhibition | hit rate 0.67% among 360,000 | inhibition, % at 15 µM | recombinant FAS-TE, OMFH fluorogenic substrate, fluorescence endpoint | P49327;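 active = compounds whose normalised, plate-corrected inhibition of enzyme fluorescence in the single-dose primary screen is 50% or more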;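 note: 0% = DMSO with enzyme and 100% = substrate without enzyme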
# Myeloid diff MLP: compounds promoting myeloid differentiation | ER-HoxA9 myeloid progenitors, lysozyme-GFP differentiation, flow cytometry | calls only at 10 µM | hit rate 1% among 360,000;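 active = normalized GFP-positive differentiation at or above the plate's own cutoff, the solvent-only control mean plus 3 SD; inconclusive = no clear call, values can overlap the other calls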;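 note: cells exposed to compound for four days before flow analysis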
# NRP1-CendR mod: alters CendR peptide binding to human NRP-1; O14786; FAM-RPARPAR peptide binding to NRP-1, fluorescence polarization; inhibition, % at 25 µM; hit rate 0.85% among 360,000; AID 602438;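 active = inhibition or corrected inhibition above about 18%, plus a signal ratio from 0.5 to 1.5, limit read from the data, passing the limit was not always enough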
# FAS-TE conf: confirmation of human fatty acid synthase thioesterase inhibitors. shares compounds with FAS TE block. recombinant FAS-TE, OMFH fluorogenic substrate, fluorescence. inhibition, % at 15 µM. hit rate 45% among 2,300. AID 624325;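 active = compounds inhibiting the enzyme by at least 50% at 15 µM in any one of the replicates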;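 note: 0% = enzyme with DMSO only and 100% = wells lacking enzyme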
# Active calls of the source: *; i = inactive; ? = inconclusive; . = no result shown; + = active, no number.
SMILES,NadD block,CRFR2-BP antag,FAS TE block,Myeloid diff MLP,NRP1-CendR mod,FAS-TE conf
Cc1[nH]n(-c2ccccc2)c(=O)c1/C=N/NC(=O)c1cccc([N+](=O)[O-])c1,6,43,30,?,-9,.
Cc1cccc(-c2nc(CS(=O)CC(=O)NC3CCCCC3)c(C)o2)c1 (stereo not drawn),-2,-14,-1,i,12,.
CCN1C(=O)[C@H]2[C@@H](c3ccc(C(F)(F)F)cc3)N[C@]3(CCCN(Cc4ccccc4)C3=O)[C@H]2C1=O,-1,3,-3,i,-13,.
CC(C)C(=O)N1CCC2(CC1)Oc1ccc(Cl)cc1C(=O)C21CC(c2ccc(Cl)cc2)=NO1 (stereo not drawn),15,-4,50*,i,16,8
O=C(CCN1C(=O)/C(=C/c2ccccc2Cl)SC1=S)Nc1ccccc1C(=O)O,8,1,71*,i,-54,77*
CCc1nnc(NC(=O)/C=C/c2ccco2)s1,7,-31,-7,i,-14,.
CCc1nc2c(OCc3ccc(Cl)cc3Cl)cccn2c1N(C=O)Cc1ccc(OC)cc1,19,.,78*,i,-14,62*
COc1ccc(C(=O)Nc2ccccc2N2CCCCC2)cc1[N+](=O)[O-],0,-36,57*,i,16,31
COc1ccc(Cn2c(C)nc3ccc([N+](=O)[O-])cc3c2=O)cc1,-2,48,70*,i,1,48*
COc1cc2c(-c3ccc4cc[nH]c4c3)c(-c3ccc(C#N)cc3)oc(=O)c2cc1OC,26,7,67*,?,7,11
Cc1ccc(C2C(C#N)=C(N)Oc3cc(N)ccc32)cc1 (stereo not drawn),2,-18,8,i,0,.
COc1ccc(OC)c(/C=C2\N=C(c3ccccc3)OC2=O)c1,7,-84,61*,i,126,-38
Cc1c(CCO)sc[n+]1CC(=O)OCCC12CC3CC(CC(C3)C1)C2,1,5,-1,i,3,.
CN(C)C(CNC(=O)c1cc(S(=O)(=O)N2CCOCC2)ccc1Cl)c1cccs1 (stereo not drawn),-8,2,-4,i,-6,.
Cc1ccc(S(=O)(=O)N(C)C)cc1NC(=O)COC(=O)CCC1CCCC1,-7,0,2,i,-7,.
O=[N+]([O-])c1cccc(-c2ccc(SCc3cccnc3)nn2)c1,-2,-1,53*,.,-2,58*
CCOC(=O)[C@]12CCC=C1N(Cc1ccc(Cl)cc1Cl)C(=O)[C@H](CC(=O)NCCc1ccccc1OC)C2,1,.,20,i,-2,.
Cc1ccc(S(=O)(=O)Nc2ccc3c(c2)c2c(n3S(=O)(=O)c3ccc(C)cc3)CCCC2=O)cc1,27,-8,51*,i,6,20
O=[N+]([O-])c1ccc(/C=N/Nc2nc(N3CCOCC3)nc(N3CCOCC3)n2)cc1,-4,.,50*,i,8,23
O=C1OCCN1C(=O)[C@H]1[C@H](c2ccc([N+](=O)[O-])cc2)C(c2ccccc2)=NN1c1ccc(Br)cc1,22,-4,90*,i,-7,12
COc1ccc2c(c1)C(=O)N1[C@H]3c4cc(OC)ccc4OC[C@@H]3[C@H](c3ccccc3)[C@]1(C)C(=O)N2,3,5,72*,i,6,28
O=C1CSc2ccc(C(=O)Nc3cccc(S(=O)(=O)Nc4ccc(Br)cc4)c3)cc2N1,30,-19,50*,i,-3,21
CC(=O)c1ccc(NC(=O)CSc2nc(C3CC3)nc3ccccc23)cc1,-4,12,0,i,3,.
CCCCCC(=O)N1C[C@@H](n2cc(C3CC3)nn2)[C@H](O)C[C@@H]1c1ccc(C)cc1,-1,12,1,i,-3,.
O=C1C2C3C=CC(C3)C2C(=O)N1Nc1ccc([N+](=O)[O-])cc1[N+](=O)[O-] (stereo not drawn),-3,7,12,i,6,.
SMILES,NadD block,CRFR2-BP antag,FAS TE block,Myeloid diff MLP,NRP1-CendR mod,FAS-TE conf
O=C(Nc1nc(-c2ccco2)c(-c2ccco2)s1)c1cnccn1,.,7,.,.,.,.
COC(=O)c1ccccc1NC(=S)NC(NC(=O)c1ccco1)C(Cl)(Cl)Cl (stereo not drawn),1,12,50*,i,-5,42
CCC(CC)NC(=O)CO/N=C/c1ccccc1OC(F)F,-2,39,-6,i,-2,.
C=CCNC(=O)C1CC1(c1cccc(C)c1)c1cccc(C)c1 (stereo not drawn),-3,-8,0,i,9,.
COc1ccc(-c2cc(C)no2)cc1S(=O)(=O)N1CCN(c2ccc([N+](=O)[O-])cc2)CC1,8,0,50*,?,4,32
O=C(NCCc1cccs1)C12CN(Cc3ccccc3)CC1C(c1cccc([N+](=O)[O-])c1)=NO2 (stereo not drawn),1,-13,51*,i,11,41
O=[N+]([O-])c1c(Nc2ccccn2)cc(Cl)c2nonc12,1,26,62*,?,137,31
COc1ccc(S(=O)(=O)N(CC(=O)NCC2CCCO2)C2CCCCC2)cc1OC (stereo not drawn),0,-2,-5,i,7,.
NC(=O)C1CCN(C2=C(Cl)C(=O)c3ccccc3C2=O)CC1,13,-16,52*,?,22,29
CN(c1cc(Cl)c2c(c1)OCO2)c1cc2c(c3c1ccn3C)C1CCC2C1 (stereo not drawn),-1,.,45,i,11,.
Cc1ccc(C2CC(c3ccc(Cl)cc3)=NNC2=O)cc1 (stereo not drawn),-1,8,9,i,-11,.

# Screening results as filed in PubChem.
